pPAFAH FP inh: inhibitors of human plasma PAF acetylhydrolase (pPAFAH); Q13093; recombinant pPAFAH, FP-rhodamine probe fluorescence polarization; inhibition, % at 3.39 µM; 330,000 compounds, 1.5% hits;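 active = inhibition above the mean inhibition across the screen plus 3 SD, cut at about 25% in these data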;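 also: inhibitors block binding of the rhodamine activity-based probe so polarization drops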
PAFAH2 inh: PAFAH2 (human) inhibition | Q99487 | recombinant PAFAH2, FP-rhodamine activity probe, fluorescence polarization | inhibition, % at 3.39 µM | 340,000 compounds, 0.99% hits | AID 492956;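 active = inhibition above the mean over all tested compounds plus 3 SD, cut at about 30% in these data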;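 also: inhibitors block probe labeling of enzyme so polarization drops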
PAFAH1B3 FP inh: blocks human PAF acetylhydrolase 1B catalytic subunit 3; recombinant PAFAH1B3, FP-rhodamine probe, fluorescence polarization; AID 492972; 340,000 compounds, 0.28% hits; inhibition, % at 3.39 µM;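 active = inhibition above the screen-wide average of all tested compounds plus 3 SD, cut at about 25% in these data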
PAFAH1B2 inh: blocks human PAF acetylhydrolase 1b catalytic subunit 2; P68402; recombinant PAFAH1B2, FP-rhodamine activity probe, fluorescence polarization; inhibition, % at 3.39 µM; 340,000 compounds, 1.2% hits;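 active = inhibition above the mean of all tested compounds plus 3 SD, cut at about 24% in these data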
Target sequence (P68402 whole entry, looked up): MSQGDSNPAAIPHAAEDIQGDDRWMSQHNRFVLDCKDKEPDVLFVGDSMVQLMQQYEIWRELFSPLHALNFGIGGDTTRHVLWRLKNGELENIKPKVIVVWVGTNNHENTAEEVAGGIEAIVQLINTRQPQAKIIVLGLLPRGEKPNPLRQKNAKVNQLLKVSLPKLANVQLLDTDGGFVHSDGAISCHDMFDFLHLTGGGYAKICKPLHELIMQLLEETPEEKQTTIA
PP5 inh: blocks human protein phosphatase 5 activity | P53041 | purified PP5c, OMFP substrate fluorescence | inhibition, % at 6.7 µM | 320,000 compounds, 0.18% hits | AID 1987;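 active = inhibition above the campaign's mean inhibition across all tested compounds plus 3 SD, cut at about 9.5% in these data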
PP1 inh: PP1-alpha (human) inhibition in PP5 counter-screen. P62136. purified PP1alpha, OMFP fluorescence. inhibition, % at 6.7 µM. 320,000 compounds, 0.9% hits;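 active = inhibition above the mean inhibition of all tested compounds plus 3 SD, computed separately for each screening campaign, cut at about 15% in these data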
Target sequence (P62136 whole entry, looked up): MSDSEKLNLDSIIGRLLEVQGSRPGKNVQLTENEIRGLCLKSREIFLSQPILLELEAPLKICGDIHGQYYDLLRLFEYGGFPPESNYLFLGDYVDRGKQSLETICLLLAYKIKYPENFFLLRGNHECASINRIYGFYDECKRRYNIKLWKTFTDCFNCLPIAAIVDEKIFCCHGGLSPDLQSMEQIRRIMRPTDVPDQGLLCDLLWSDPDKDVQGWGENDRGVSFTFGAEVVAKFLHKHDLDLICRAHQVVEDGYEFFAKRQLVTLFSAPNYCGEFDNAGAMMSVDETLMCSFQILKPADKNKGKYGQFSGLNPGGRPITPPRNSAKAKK
Large screens that a line does not name were inactive. Shown are actives, neighbours in structure and some others; about 3.4% of the full set was active somewhere.

O=S(=O)(O)c1cc(O)c2c(O)c(N=Nc3cc(Cl)ccc3O)c(S(=O)(=O)O)cc2c1	pPAFAH FP inh 33, PAFAH2 inh 49, PAFAH1B3 FP inh 35, PAFAH1B2 inh 34
O=c1c(Oc2ccccc2)coc2cc(O)cc(O)c12	none
COc1ccc(CNC(=O)c2cc3cccc(O)c3oc2=N)cc1	none
O=C1C=CC(=O)c2c(O)c(N3CCN(CCOCCO)CC3)c(Br)c(O)c21	PAFAH2 inh 59, PAFAH1B3 FP inh 62, PAFAH1B2 inh 44 (no result: pPAFAH FP inh, PP5 inh, PP1 inh)
O=C(COC(=O)CCC1CCCCC1)Nc1ccc(OC(F)F)cc1	pPAFAH FP inh 26.1
COc1ccc(-n2c(SCC(=O)C(C)(C)C)nc3c(sc(=S)n3-c3ccccc3)c2=O)c(OC)c1	PP1 inh 15.6
CC1CCCC(NC(=O)CNC(=O)c2cccs2)C1C (configuration not stated)	none
O=C(NCCc1ccc(F)cc1)c1ccc2c(=O)n3c(nc2c1)CCC3	none
O=C(CCS(=O)(=O)c1ccc2c(c1)NC(=O)CS2)NCCc1ccc(Cl)cc1	PAFAH1B2 inh 26
COc1ccc2nc(-c3ccco3)c(-c3ccco3)nc2c1	pPAFAH FP inh 46.8, PAFAH2 inh 56.4, PAFAH1B3 FP inh 32.7, PAFAH1B2 inh 26.3
Cc1ccc(S(=O)(=O)Nc2nc3ccccc3nc2NCc2ccco2)cc1	PAFAH2 inh 34, PAFAH1B3 FP inh 26, PAFAH1B2 inh 30
CCCOP(=O)(c1ccc(N(C)C)cc1)C(O)c1ccc(N(C)C)cc1 (configuration not stated)	none
CCCC(C)NC(=O)COC(=O)c1ccc2c(c1)C(=O)N(Cc1ccco1)C2=O (configuration not stated)	pPAFAH FP inh 25
Cc1c(C(=O)N2CCCCC2)c(S(=O)(=O)Nc2ccc(F)cc2F)c(C)n1C	none
O=[N+]([O-])/C=C/c1cn(Cc2ccc(Cl)cc2)c2ccccc12	PP1 inh 16
CCCc1nnc(SCC(=O)N2CCCC(C)C2)n1CCOC (configuration not stated)	none
O=C(OCc1c(Cl)cccc1Cl)c1cccnc1Cl	pPAFAH FP inh 32
O=C(Nc1ccc(S(=O)(=O)Nc2nccs2)cc1)c1nn(-c2ccccc2)ccc1=O	pPAFAH FP inh 25
CC(C)(C)C(=O)COC(=O)c1ccc2c(c1)C(=O)N(Cc1ccco1)C2=O	none
COc1cccc(C2=Nc3cccc4cccc(c34)N2)c1	PP1 inh 17
O=C(CCCCCNC(=O)N1CCn2c1nc1ccccc12)NCc1ccccc1Cl	none
Cc1ccc(OCCC(=O)OCC(=O)NCc2ccccc2)cc1	pPAFAH FP inh 30
O=C(COC(=O)C1CCCCC1)NCc1ccc(Cl)cc1	none (no result: PP5 inh, PP1 inh)
CCCCc1cc(=O)oc2c(C)c(OCC(=O)N3C[C@H]4C[C@@H](C3)c3cccc(=O)n3C4)ccc12	PP1 inh 17
O=C(CCC1CCCN(C(=O)CCCc2ccccc2)C1)N1CCN(c2ccccn2)CC1 (configuration not stated)	pPAFAH FP inh 25
O=C(O)c1cccc(N2C(=O)/C(=C/c3ccc(SCc4ccc(Cl)cc4)o3)SC2=S)c1	PAFAH1B2 inh 34 (no result: pPAFAH FP inh, PP5 inh, PP1 inh)
COc1ccc(OC)c(N2Cc3ccccc3C2)c1	none
CCOc1ncccc1C(=O)OCC(=O)Nc1ccc(C(C)C)cc1	pPAFAH FP inh 30, PAFAH2 inh 51
CC1CCN(Cc2c(C(=O)N/N=C/c3cccc(C(F)(F)F)c3)nnn2-c2nonc2N)CC1	PP1 inh 16.2
CC1(C)C2(C#N)C(=O)NC(=O)C12C#N (configuration not stated)	none (no result: pPAFAH FP inh, PP5 inh, PP1 inh)
Cc1cc(C)nc(SCC(=O)N/N=C/c2cc(C)n(-c3ccccc3C)c2C)n1	none
CNC(=O)CS(=O)CC(=O)Nc1cc(OCCOC)c(Cl)cc1Cl (configuration not stated)	pPAFAH FP inh 30.4
CCc1nc(CN2CCN(c3cc(C(F)(F)F)ccn3)CC2)c(C)[nH]1	none (no result: PAFAH2 inh, PAFAH1B3 FP inh, PAFAH1B2 inh)
Oc1c(Cl)cc(Cl)c2cccnc12	none (no result: pPAFAH FP inh, PP5 inh, PP1 inh)
Cc1ccc(-c2ccc(/C=C3\SC(N4CCOCC4)=NC3=O)o2)cc1	none
Cc1ccc(S(=O)(=O)N2CCN(C(=O)c3cc(S(=O)(=O)N(C)C)ccc3N3CCCC3)CC2)c(C)c1	none (no result: pPAFAH FP inh, PP5 inh, PP1 inh)
O=C(COC(=O)c1cnccn1)Nc1ccc(Cl)cn1	none
CC1(C2(O)CCCCC2)NCCc2ccccc21 (configuration not stated)	none (no result: pPAFAH FP inh, PP5 inh, PP1 inh)
COC(=O)CNC(c1ccccc1)c1cc(C)ccc1NC(=O)CNC(=O)OCc1ccccc1 (configuration not stated)	pPAFAH FP inh 30
CCCCNC(=O)CSc1nc2c(sc(=S)n2-c2cc(Cl)ccc2OC)c(=O)[nH]1	none
Cc1ccc(-n2[nH]c(C)c(/C=N/c3ccccn3)c2=O)cc1	none
O=C(NCCCO)c1ccc2nc(-c3ccco3)c(-c3ccco3)nc2c1	PAFAH2 inh 32.9, PAFAH1B3 FP inh 28.9 (no result: pPAFAH FP inh, PP5 inh, PP1 inh)
COc1ccc(CCN2C(=O)CSC2=Nc2ccc(C(C)C)cc2)cc1OC	none (no result: PAFAH2 inh, PAFAH1B3 FP inh, PAFAH1B2 inh)
O=C(COC(=O)c1cccnc1Nc1ccccc1F)NC1CC1	none
Cc1ccc(NC(=O)COC(=O)CCC2CCCC2)cc1S(=O)(=O)N1CCOCC1	pPAFAH FP inh 33, PAFAH2 inh 32 (no result: PP5 inh, PP1 inh)
CC(C)(C)c1ccc(OCCC(=O)Nc2cccc(S(=O)(=O)N3CCCCC3)c2)cc1	PP1 inh 16
COC(=O)c1ccccc1NCc1cc(=O)oc2cc(O)c(O)cc12	pPAFAH FP inh 82, PAFAH2 inh 31, PAFAH1B2 inh 44
O=C(COC(=O)Cc1ccsc1)Nc1cccc(F)c1	pPAFAH FP inh 29
Cc1ccc(C)c(N2CCN(S(=O)(=O)c3ccc4[nH]c(=O)ccc4c3)CC2)c1	none
CCc1ccc(Cc2cnc(NC(=O)C3=NCCN3)s2)cc1	PP1 inh 17
CCC(C)(C)C1CCC2(CC1)NC(=O)N(CC(=O)NCCc1ccc(OC)c(OC)c1)C2=O (configuration not stated)	PAFAH1B2 inh 25
CC(C)(C)c1ccc(C(=O)NNc2cc(N3CCCCC3)nc(N3CCCCC3)n2)cc1	none
O=C(Nc1ccc(NS(=O)(=O)c2ccccc2)cc1)c1ccccc1Cl	pPAFAH FP inh 25 (no result: PP5 inh, PP1 inh)
COc1cc(/C=C/C(=O)OCC(=O)NC2CCCCCCC2)ccc1O	pPAFAH FP inh 26.5, PAFAH2 inh 75.6 (no result: PP5 inh, PP1 inh)
CC(C)(C)NC(=O)NC(=O)CSc1ccc(S(=O)(=O)N2CCCCC2)cn1	PAFAH1B2 inh 26.9
Cc1[nH]n2c(=O)c3c(nc2c1-c1cccc2ccccc12)CCC3	none
COc1ccc(C2c3cc(OC)c(OC)cc3CC3C(=O)OCC32)cc1OC (configuration not stated)	none (no result: pPAFAH FP inh, PP5 inh, PP1 inh)
Cc1cc(C)cc(OCC(=O)OCC(=O)Nc2ccc(Cl)cn2)c1	none
COC(=O)c1sc(-c2ccc(C(C)(C)C)cc2)cc1NC(=O)CSCC(=O)O	pPAFAH FP inh 32
Cc1ccc2nc(CSc3nc(C)cc(C)c3C#N)[nH]c2c1	pPAFAH FP inh 26
